For 15 compounds, Potency results are on record in PubChem BioAssay (NCATS).

Unmarked numbers belong to inactive results. How the calls were made is not given here.
Potency means the concentration at half of the fitted maximal effect.

This assay relates to HIV-1 nucleocapsid protein NCp7 (binding to TG oligonucleotide). Nature of the assay: HIV Nucleocapsid (AID 346).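 Further: potency is for inhibitors that block NC binding and lower polarization.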 The note with it: HIV-1 NC / fluorescein-TGTGTGTG probe, fluorescence polarization. The procedure, abridged: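 Fluorescence polarization binding of 100 nM HIV-1 NC to 10 nM fluorescein-labelled TG4xF oligonucleotide. Buffer was Hepes pH 7.5 with 250mM NaCl, 1uM ZnCl2, TCEP and 2-mercaptoethanol. Compounds were incubated 1 hr at room temperature before the read.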
Background: Polarisation of emitted light reports the rotation of a fluorescent probe.
`O=S(=O)(c1ccccc1)N1CCC2(CCCN(c3cccc(-c4ccccc4)c3)C2)CC1`: the Potency was above 20 µM.
Turning to `O=C(c1ccncc1)N1CCC2(CC1)CN(c1ncccn1)C2`, the Potency was above 20 µM.
On to `Cn1c(=O)cnc2cnc(Oc3ccccc3)nc21`, for which the Potency was above 20 µM.
For `O=C(c1csnn1)N1CCC2(CC1)CCN(c1cccc(-c3ccccc3)c1)CC2` the value was above 20 µM.
Then `CN(C)c1ccc(-c2ccc3ncnc(NCc4ccccc4)c3c2)cc1`, with above 20 µM; and `CC(=O)N1CCC2(CC1)CN(c1cccc(-c3ccccc3)c1)C2`, with above 20 µM; and `Cn1c(=O)c(-c2ccccc2)nc2cnc(N3CCOCC3)nc21`, with above 20 µM.
For `Cc1cccc(CNc2ncnc3ccc(-c4cccc(C#N)c4)cc23)c1`, the Potency is above 20 µM.
For `COCCn1c(=O)c(-c2ccc(F)cc2)nc2cnc(Oc3cccc(Cl)c3)nc21` the value was above 20 µM; for `N#CCCn1c(=O)c(-c2ccc(Cl)cc2)nc2cnc(Oc3ccccc3)nc21`, above 20 µM; for `COc1ccc(-c2nc3cnc(Oc4cccc(Cl)c4)nc3n(CCC#N)c2=O)cc1`, above 20 µM.
Then `CS(=O)(=O)N1CCC2(CCN(c3ccccc3)CC2)CC1`, with above 20 µM; and `COc1ccc(-c2nc3cnc(N(C)C)nc3n(Cc3ccc(F)cc3)c2=O)cc1`, with above 20 µM.
As to `COc1ccc(CNc2ccnc(-c3cccnc3)n2)c(OC)c1`, the Potency is above 20 µM.
For `O=C(c1cnccn1)N1CCC[C@@]2(CCN(Cc3nccs3)C2)C1` the value was above 20 µM.
